From the supplement of paper PMC8975748
Counter-ions that a name gives are not always drawn. ± gives the standard deviation of the averaged measurements.

What was measured:
[1] = system: Saccharomyces cerevisiae BY4741 SeMeCo community; experiment: z-score of prototroph abundance vs DMSO median; higher = larger share of this subpopulation than in DMSO controls; conditions: 10 µM; 24 h; SM minimal medium; subpopulation (auxotrophy): Prototroph
How it was run: (§1)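 Four plasmids, each restoring a single auxotrophy and encoding a distinct fluorescent protein, were carried by a Saccharomyces cerevisiae BY4741 community. After overnight growth to OD600 1.0 and dilution to 0.3, 70 µl per well was grown for 24 h in minimal SM medium on 384-well plates acoustically predosed with library drugs at 10 µM final. Following paraformaldehyde fixation, automated confocal microscopy was used, with single-auxotroph fluorescent strains defining thresholds and autofluorescence correction. Subpopulation abundance was then scored as a z-score against the vehicle-well median.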

[2] = system: Saccharomyces cerevisiae BY4741 SeMeCo community; experiment: z-score of subpopulation abundance vs DMSO median, subpopulation auxotrophic for M; higher = larger share of this subpopulation than in DMSO controls; conditions: 10 µM; 24 h; SM minimal medium; subpopulation (auxotrophy): M
How it was run: as §1

[3] = system: Saccharomyces cerevisiae BY4741 SeMeCo community; experiment: z-score of subpopulation abundance vs DMSO median, subpopulation auxotrophic for L; higher = larger share of this subpopulation than in DMSO controls; conditions: 10 µM; 24 h; SM minimal medium; subpopulation (auxotrophy): L
How it was run: as §1

[4] = system: Saccharomyces cerevisiae BY4741 SeMeCo community; experiment: z-score of subpopulation abundance vs DMSO median, subpopulation auxotrophic for U; higher = larger share of this subpopulation than in DMSO controls; conditions: 10 µM; 24 h; SM minimal medium; subpopulation (auxotrophy): U
How it was run: as §1

[5] = system: Saccharomyces cerevisiae BY4741 SeMeCo community; experiment: z-score of subpopulation abundance vs DMSO median, subpopulation auxotrophic for H; higher = larger share of this subpopulation than in DMSO controls; conditions: 10 µM; 24 h; SM minimal medium; subpopulation (auxotrophy): H
How it was run: as §1

[6] = system: Saccharomyces cerevisiae BY4741 SeMeCo community; experiment: z-score of subpopulation abundance vs DMSO median, subpopulation auxotrophic for HM; higher = larger share of this subpopulation than in DMSO controls; conditions: 10 µM; 24 h; SM minimal medium; subpopulation (auxotrophy): HM
How it was run: as §1

[7] = system: Saccharomyces cerevisiae BY4741 SeMeCo community; experiment: z-score of subpopulation abundance vs DMSO median, subpopulation auxotrophic for HU; higher = larger share of this subpopulation than in DMSO controls; conditions: 10 µM; 24 h; SM minimal medium; subpopulation (auxotrophy): HU
How it was run: as §1

[8] = system: Saccharomyces cerevisiae BY4741 SeMeCo community; experiment: z-score of subpopulation abundance vs DMSO median, subpopulation auxotrophic for HL; higher = larger share of this subpopulation than in DMSO controls; conditions: 10 µM; 24 h; SM minimal medium; subpopulation (auxotrophy): HL
How it was run: as §1

[9] = system: Saccharomyces cerevisiae BY4741 SeMeCo community; experiment: z-score of subpopulation abundance vs DMSO median, subpopulation auxotrophic for HLU; higher = larger share of this subpopulation than in DMSO controls; conditions: 10 µM; 24 h; SM minimal medium; subpopulation (auxotrophy): HLU
How it was run: as §1

[10] = system: Saccharomyces cerevisiae BY4741 SeMeCo community; experiment: z-score of subpopulation abundance vs DMSO median, subpopulation auxotrophic for HLM; higher = larger share of this subpopulation than in DMSO controls; conditions: 10 µM; 24 h; SM minimal medium; subpopulation (auxotrophy): HLM
How it was run: as §1

[11] = system: Saccharomyces cerevisiae BY4741 SeMeCo community; experiment: z-score of subpopulation abundance vs DMSO median, subpopulation auxotrophic for LUM; higher = larger share of this subpopulation than in DMSO controls; conditions: 10 µM; 24 h; SM minimal medium; subpopulation (auxotrophy): LUM
How it was run: as §1

[12] = system: Saccharomyces cerevisiae BY4741 SeMeCo community; experiment: z-score of subpopulation abundance vs DMSO median, subpopulation auxotrophic for UM; higher = larger share of this subpopulation than in DMSO controls; conditions: 10 µM; 24 h; SM minimal medium; subpopulation (auxotrophy): UM
How it was run: as §1

[13] = system: Saccharomyces cerevisiae BY4741 SeMeCo community; experiment: z-score of subpopulation abundance vs DMSO median, subpopulation auxotrophic for HLUM; higher = larger share of this subpopulation than in DMSO controls; conditions: 10 µM; 24 h; SM minimal medium; subpopulation (auxotrophy): HLUM
How it was run: as §1

[14] = system: Saccharomyces cerevisiae BY4741 SeMeCo community; experiment: mean cell size (pixel area) (pixels); higher = larger cells; conditions: 10 µM; 24 h; SM minimal medium
How it was run: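 Plates of 384 wells were acoustically predosed with drug at a final 10 µM in SM medium, and 70 µl of a Saccharomyces cerevisiae BY4741 preculture diluted from OD600 = 1.0 to OD600 = 0.3 was added for 24 h. The yeast formed a four-plasmid fluorescent community in which each plasmid complements one auxotrophy and carries a fluorescent marker. Fixed cells were imaged by automated confocal microscopy and analysed in Harmony for mean cell pixel area per well. Values are means of 3 replicates. Same SeMeCo high-content imaging drug screen: Selleck FDA-approved drugs at 10 µM, 24 h in SM medium, 384-well plates, 3 replicates.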

[15] = system: Saccharomyces cerevisiae BY4741 SeMeCo community; experiment: z-score of subpopulation abundance vs DMSO median, subpopulation auxotrophic for LU; higher = larger share of this subpopulation than in DMSO controls; conditions: 10 µM; 24 h; SM minimal medium; subpopulation (auxotrophy): LU
How it was run: as §1

[16] = system: Saccharomyces cerevisiae BY4741 SeMeCo community; experiment: z-score of subpopulation abundance vs DMSO median, subpopulation auxotrophic for LM; higher = larger share of this subpopulation than in DMSO controls; conditions: 10 µM; 24 h; SM minimal medium; subpopulation (auxotrophy): LM
How it was run: as §1

[17] = system: Saccharomyces cerevisiae BY4741 SeMeCo community; experiment: z-score of subpopulation abundance vs DMSO median, subpopulation auxotrophic for HUM; higher = larger share of this subpopulation than in DMSO controls; conditions: 10 µM; 24 h; SM minimal medium; subpopulation (auxotrophy): HUM
How it was run: as §1

SMILES | z-score of prototroph abundance [1] | z-score of subpopulation abundance [2] | z-score of subpopulation abundance [3] | z-score of subpopulation abundance [4] | z-score of subpopulation abundance [5] | z-score of subpopulation abundance [6] | z-score of subpopulation abundance [7] | z-score of subpopulation abundance [8] | z-score of subpopulation abundance [9] | z-score of subpopulation abundance [10] | z-score of subpopulation abundance [11] | z-score of subpopulation abundance [12] | z-score of subpopulation abundance [13] | mean cell size [14] | z-score of subpopulation abundance [15] | z-score of subpopulation abundance [16] | z-score of subpopulation abundance [17]
CCCCCCCN(CC)CCCC(O)c1ccc(NS(C)(=O)=O)cc1 (configuration not stated) [Ibutilide Fumarate] | 0.2 | -0.42 | -0.88 | 0.93 | 0.34 | 0.11 | 0.97 | -0.89 | -0.63 | -0.14 | 0.19 | – | – | – | – | – | –
CC(NCCC(c1ccccc1)c1ccccc1)c1ccccc1 (configuration not stated) [Fendiline hydrochloride] | 1.56 | -1.56 | 0.03 | – | -1.47 | -1.15 | -0.97 | – | -0.27 | -0.59 | 0.05 | -1.15 | -0.29 | – | – | – | –
CN1CCc2cc3c(cc2C(=O)Cc2ccc4c(c2C1)OCO4)OCO3 [Protopine] | -0.56 | – | 1.72 | -0.67 | 0.05 | -0.3 | -0.45 | 1.17 | 0.88 | 0.14 | 1.38 | -0.23 | 0.9 | 12.2 ± 0.13 | 1.45 | 1.78 | 0.19
C[C@H](NCc1ccc(OCc2cccc(F)c2)cc1)C(N)=O [Safinamide Mesylate] | -0.78 | 0.58 | 0.79 | – | 0.45 | 1.04 | – | 0.64 | 0.4 | – | 0.24 | 0.17 | 0.33 | 12.4 ± 0.16 | – | 0.94 | –
CCCN(CCc1cccs1)[C@H]1CCc2c(O)cccc2C1 [Rotigotine] | 0.61 | 0.93 | 0.33 | -1.74 | – | – | -1.03 | 0.46 | -0.16 | -0.19 | -0.27 | -1.79 | -0.54 | – | – | 1.22 | -0.69
CCc1nn(CCCN2CCN(c3cccc(Cl)c3)CC2)c(=O)n1CCOc1ccccc1 [Nefazodone hydrochloride] | – | -0.42 | 0.67 | -0.01 | 2.06 | 0.55 | 0.21 | 0.71 | 0.16 | 0.6 | 0.49 | – | 0.44 | 12.38 ± 0.1 | – | -0.3 | –
Cc1cccc(C)c1NC(=O)C1CCCCN1C (configuration not stated) [Mepivacaine HCl] | – | -0.34 | -0.36 | – | -0.77 | -0.57 | 0.57 | -0.96 | 0.11 | – | 0.38 | 2.17 | 0.2 | 12.5 ± 0.31 | – | – | 0.36
COc1cc(C(C)=O)ccc1OCCCN1CCC(c2noc3cc(F)ccc23)CC1 [Iloperidone] | -0.06 | 0.33 | 0.2 | – | 0.05 | – | -0.38 | 0.55 | -1.31 | 0.44 | 0.9 | – | -0.49 | – | – | 0.71 | –
CN[C@H](CC(C)C)C(=O)N[C@H]1C(=O)N[C@@H](CC(N)=O)C(=O)N[C@H]2C(=O)N[C@H]3C(=O)N[C@H](C(=O)N[C@H](C(=O)O)c4cc(O)cc(O)c4-c4cc3ccc4O)[C@H](O)c3ccc(c(Cl)c3)Oc3cc2cc(c3O[C@@H]2O[C@H](CO)[C@@H](O)[C@H](O)[C@H]2O[C@H]2C[C@](C)(N)[C@H](O)[C@H](C)O2)Oc2ccc(cc2Cl)[C@H]1O [Vancomycin HCl] | 0 | 0.48 | – | -0.35 | -0.1 | 0.33 | 0.05 | -0.36 | -0.51 | 0.73 | -0.38 | 0.58 | – | – | – | 0.26 | –
CO/N=C(\C(=O)N[C@@H]1C(=O)N2C(C(=O)O)=C(CSc3nc(C)c(CC(=O)O)s3)CS[C@H]12)c1csc(N)n1 [Cefodizime Sodium] | 0.26 | -0.97 | – | 0.88 | -0.25 | -0.46 | – | -0.84 | -1.16 | -1.07 | – | 0.34 | -0.81 | 12.4 ± 0.13 | – | -1.04 | -0.09
Cc1cc(CC(C)CC(C)(C)C)n(O)c(=O)c1 (configuration not stated) [Piroctone Olamine] | -16.9 | 0.45 | 1.41 | 1.32 | 3.62 | 24 | 31.8 | – | 20.3 | – | 16 | 6.25 | 16.6 | 12 ± 0.34 | – | 6.65 | 30.2
CSc1nc2cc(Cl)c(Oc3cccc(Cl)c3Cl)cc2[nH]1 [Triclabendazole] | 1.8 | – | -0.07 | -0.92 | 5.63 | -3.03 | 2.73 | 3.65 | 2.64 | 7.41 | 1.09 | -5.17 | 4.69 | 13.1 ± 0.54 | 0.92 | -2.65 | -1.46
Cc1c(C(N)=O)cc([N+](=O)[O-])cc1[N+](=O)[O-] [Dinitolmide] | -0.01 | -0.14 | – | 0.48 | – | -0.5 | 0.78 | -0.36 | -0.18 | -0.3 | -0.13 | 0.34 | 0.38 | 12.4 ± 0.22 | – | 0.46 | -0.56
CN1[C@@H]2CC[C@H]1C[C@@H](OC(c1ccccc1)c1ccccc1)C2 [Benztropine mesylate] | 1.01 | -0.66 | – | – | -0.75 | – | -0.54 | 0.19 | -0.48 | -0.44 | -0.36 | -0.32 | – | 12.38 ± 0.057 | – | 0.22 | -0.47
Cc1c(Nc2ncccc2C(=O)O)cccc1C(F)(F)F [Flunixin Meglumin] | 0.11 | -0.95 | -1.33 | – | – | – | -0.19 | -0.74 | -1 | -0.58 | – | 0.51 | 0 | 12.6 ± 0.17 | – | -1.23 | –
CC[C@H]1OC(=O)[C@H](C)[C@@H](O[C@H]2C[C@@](C)(OC)[C@@H](O)[C@H](C)O2)[C@H](C)[C@@H](O[C@@H]2O[C@H](C)C[C@H](N(C)C)[C@H]2O)[C@](C)(O)C[C@@H](C)[C@@H]2N[C@@H](COCCOC)O[C@H]([C@H]2C)[C@]1(C)O [Dirithromycin] | 0.11 | – | 0.38 | 0.26 | -0.21 | -0.53 | -0.26 | -0.09 | -0.71 | -0.77 | 0.3 | -0.05 | -0.46 | 12.3 ± 0.27 | 0.32 | 0.49 | -0.1
